# In PubChem BioAssay AID1347075 (National Center for Advancing Translational Sciences (NCATS), 2019):
# Hit rate of the full screen: of about 400,000 compounds, about 5,500 (1.4%) were called active. Where a call stands in place of a potency, no number is given. Roughly 9% stayed inconclusive and do not appear here. This is one part of a sample in which actives are shown more often than they occur. Calls come from the whole dose curve; as a rule, active = well fitted cell-killing curve with a large enough effect; inconclusive = small, poorly fitted or top-dose-only effect, or effect the other way; inactive = flat fitted curve, though single readings scatter.
# Experiment: qHTS assay for MDR1-selective chemotherapeutics: Primary screen using the parental adenocarcinoma cell KB-3-1; note: nearly all actives have a fitted effect of over 60% in size
# Settings: KB-3-1 viability, CellTiter-Glo ATP luminescence, 72 h; series mostly up to 46.1 µM
# Method in brief: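 Cells are dispensed, compounds pinned in, plates held at 37 °C for 72 h, then CellTiter-Glo is added and luminescence read after 10 minutes. Cell line: parental KB-3-1 in phenol-red-free DMEM, 10% FBS.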
# Potency is the fitted concentration of half-maximal effect.
row,SMILES,Potency
1,COc1cc(C(=O)N(Cc2ccc(C(C)C)cc2)C2CCS(=O)(=O)C2)cc(OC)c1OC (centres undefined),inactive
2,CC1(C)CC(N2CCN(C(c3ccccc3)c3ccccc3)CC2)=CC(=[N+]2CCCCC2)C1,0.517 µM (active)
3,Cc1oc(C)c2c(=O)cc(-c3ccc4c(c3)OCO4)cc(OC(=O)c3ccc(Cl)cc3)c12,inactive
4,COc1ccc2c(c1)c(N1CCCC1=O)c(C(=O)Nc1ccc(OC)c(Cl)c1)n2C,inactive
5,COc1cccc(OC)c1C(=O)N1CCN(Cc2ccccc2F)CC1,inactive
6,Cc1cccc(CN2Cc3cccc4c3[C@H](C=CC4)CC2=S)c1,inactive
7,CCN(CC)CCCC(C)n1c2nc(=O)[nH]c(=O)c-2nc2cc(Cl)ccc21 (centres undefined),6.51 µM (active)
8,O=C(COc1ccccc1F)Nc1ccc(C(=O)OCc2cc(=O)n3nc(C4CC4)sc3n2)cc1,inactive
9,Cc1ccc(O)c(/C=N/NC(=O)COc2ccc3c(C)cc(=O)oc3c2)c1,18.4 µM (active)
10,CCCCC(CCCC)c1ccc(C=Nc2ccc(/C=C/c3ccnc4ccccc34)cc2)cc1,inactive
11,COc1cccc(CNC(=O)c2nnn(CC(=O)Nc3cc(Cl)ccc3C)c2N)c1,inactive
12,CCOC(=O)CCP(=O)(O)C(O)(c1ccccc1)c1ccccc1,inactive
13,COc1ccc(-c2nn3c(=O)cc(CN4CCN(C(=O)c5ccc(OC)c(OC)c5)CC4)nc3s2)cc1,inactive
14,Cc1nc2c(-c3ccccc3)c(C)nn2c(C)c1CCC(=O)NCCc1ccccc1,inactive
15,Cc1nn(-c2ccccc2)c(C)c1NC(=O)CCl,14.6 µM (active)
16,Cc1nn(Cc2ccc(Cl)cc2)c(Cl)c1/C=N/NC(=O)CNc1ccccc1F,inactive
17,CC(C)(C)OC(=O)N(Cc1ccco1)S(=O)(=O)c1ccccc1Br,inactive
18,CCC(C(=O)Nc1cc(OC)ccc1OC)n1c(=O)c(C(F)(F)F)nc2ccccc21 (centres undefined),inactive
19,CCOC(=O)c1cc(-c2ccc(OC)c(S(=O)(=O)Nc3ccc(OC)cc3OC)c2)on1,inactive
20,COc1ccc(C2C(C(C)=O)=C(O)C(=O)N2CCc2c[nH]c3ccccc23)cc1 (centres undefined),inactive
21,CC1CCCCN1S(=O)(=O)c1ccc(C(=O)Nc2nnc(-c3cccs3)o2)cc1 (centres undefined),9.2 µM (active)
22,CCc1ccccc1NS(=O)(=O)c1ccc2nc(-c3ccccc3)[nH]c2c1,inactive
23,Cc1ccc2c(c1)c1c(c(=O)n(-c3ccccc3)c(=O)n1CC(=O)c1ccc(Cl)cc1)n2C,inactive
24,COc1ccc(OC)c(NC(=O)C2CCCN(S(=O)(=O)c3ccc4c(c3)CCCC(=O)N4)C2)c1 (centres undefined),inactive
25,N#Cc1ccc[n+](CC(=O)c2ccc(F)cc2)c1,inactive

row,SMILES,Potency
1,Cc1cc(Cl)ccc1NC(=S)N1CCC(C(N)=O)(N2CCCCC2)CC1,inactive
2,COc1ccc(CC(=O)Nc2ccc(-c3nc4ccccc4s3)c(C)c2)cc1,inactive
3,CCOC(=O)C1=C(CN2CCc3ccccc32)NC(=O)NC1c1ccc(Cl)cc1 (centres undefined),inactive
4,COC(=O)c1ccccc1NC(=O)c1cnn(-c2ccc(F)cc2)c1-n1cccc1,inactive
5,Cc1cc(C)nc(-n2nc(C)cc2NC(=O)c2ccc(F)cc2F)n1,inactive
6,Cc1cccc(N2CCN(C(=O)c3cc4c(=O)oc5ccccc5c4s3)CC2C)c1 (centres undefined),inactive
7,CC(OC(=O)CN1C(=O)c2ccccc2C1=O)C(=O)c1ccccc1 (centres undefined),inactive
8,NCCCNC(=S)NCCCN(Cc1ccc(Cl)cc1)c1ccc(Br)cn1,inactive
9,N#Cc1ccc[n+](CC(=O)c2ccc(O)c(O)c2)c1,inactive
10,O=C1CCCC2=C1[C@@]1(CCC(c3ccccc3)C1)N=C(Nc1nc3ccccc3o1)N2 (some centres undefined),inactive
11,Cc1cc(=O)oc2cc(OCC3CC(c4ccccc4Cl)=NO3)ccc12 (centres undefined),1.3 µM (active)
12,CCC(O)CNc1nc(-n2nc(C)cc2C)nc2sc3c(c12)CC(C)(C)OC3 (centres undefined),inactive
13,O=C(c1ccc(C(F)(F)F)cc1)N1CCC(=O)N([C@H](COCc2ccccc2)Cc2ccccc2)CC1,inactive
14,COc1ccc(C(=O)NCC(c2ccc(N(C)C)cc2)N2CCc3ccccc32)c(OC)c1 (centres undefined),inactive
15,C/C=C/c1ccc(OCC(=O)OCC(=O)Nc2c(C)nn(-c3ccccc3)c2C)c(OC)c1,inactive
16,COc1cccc(-c2cc3nc(NCCOc4ccccc4Cl)n(C)c(=O)c3s2)c1,inactive
17,COc1ccc(O)c(/C=N/N=C/c2cccc([N+](=O)[O-])c2)c1,inactive
18,Cc1ccc(-c2nc3ccccn3c2Nc2c(C)cccc2C)o1,inactive
19,COCCn1cnc2c1c(=O)n(Cc1ccc(Br)cc1)c(=O)n2Cc1ccccc1,inactive
20,CCN(CC)S(=O)(=O)c1ccc2c(c1)c(=O)c(C(=O)N1CCN(c3cccc(Cl)c3)CC1)cn2C,inactive
21,COc1cc(Cl)c(C)cc1Nc1nnc(-n2nc(C)cc2C)c2ccccc12,inactive
22,Cc1ccccc1-c1nc(CS(=O)(=O)CC(=O)Nc2cc(Cl)cc(Cl)c2)c(C)o1,inactive
23,O=C(NN=Cc1ccccc1O)NN=Cc1ccccc1O,14.6 µM (active)
24,CN(N=O)c1ccc(C=C2c3ccccc3-c3ccccc32)cc1,inactive
25,CCOc1ccc(Nc2nc3c(S(=O)(=O)c4cccc(Cl)c4)nnn3c3ccsc23)cc1,inactive

row,SMILES,Potency
1,CNc1cncc(-c2ccc(NS(C)(=O)=O)cc2)n1,2.91 µM (active)
2,CCCCCn1c(CCCNC(=O)c2ccccc2OC)nc2ccccc21,inactive
3,CCOC(=O)c1c(NC(=O)c2cc(-c3ccc(Cl)cc3)on2)sc2c1CCCC2,inactive
4,Cc1cccc(C)c1NC(=O)CCS(=O)(=O)c1cccc2nsnc12,inactive
5,O=C(NCCC1CCCCN1S(=O)(=O)c1cccs1)C(=O)Nc1ccc(F)cc1F (centres undefined),23.1 µM (active)
6,Cc1nc2sc(C(=O)c3ccccc3)c(N)c2c2c1CCCC2,23.1 µM (active)
7,COc1ccccc1Nc1nc(N)nc(N)c1S(=O)(=O)c1ccccc1,inactive
8,CC1=Nc2cc(C(=O)N3CCC(C)CC3)ccc2Sc2ccc(Cl)cc21,inactive
9,NC(=O)CSc1nc2c(oc3ccccc32)c(=O)n1Cc1ccccc1,inactive
10,O=C(NCc1ccc(F)cc1)c1ccc(Cn2c(SCc3ccc(F)cc3)nc3cccnc32)cc1,inactive
11,CCN(CC)CCNc1ncnc2c1cnn2-c1cc(Cl)ccc1C,inactive
12,Cc1ccc2oc(C(=O)Nc3ccc(S(=O)(=O)N4CCCCCC4)cc3)cc(=O)c2c1,inactive
13,CSc1nc(-c2ccccc2)nc(C(Cl)Cl)n1,2.91 µM (active)
14,CN(Cc1ccccc1)c1ccc(/C=C/c2ccnc3ccccc23)cc1,inactive
15,CC(NC(=O)CSc1nc2c(cc1C#N)CN(C)CC2)c1ccccc1 (centres undefined),inactive
16,CCCC[C@H]1COCCS(=O)(=O)N1Cc1cccc(Cl)c1,inactive
17,Cc1cccc(Cn2c(SCc3ccc(C(=O)N4CCC(C)CC4)cc3)nc3ccncc32)c1,23.1 µM (active)
18,CC(=O)Cn1cnc2c(cnn2-c2ccccc2)c1=O,inactive
19,Cc1ccc(CNC(=O)COc2ccc3c(c2)CCC3)cc1,inactive
20,Cc1ccc(OCC(=O)Nc2ccc(Cl)c(-c3nc4ccccc4[nH]3)c2)cc1C,inactive
21,COc1ccc(NC(=O)CCCN2C(=O)CCn3nc(-c4cn(C)c5ccccc45)cc32)cc1OC,inactive
22,CCN(C(=O)COc1ccc(C(=O)c2ccccc2)cc1)c1ccccc1,inactive
23,Cc1cccc(-c2nc(SCC(=O)Nc3cc(C)on3)c3c(=O)n(C)c(=O)n(C)c3n2)c1,inactive
24,CN(NC(=O)c1ccccc1)c1nc2ccccc2nc1C(F)(F)F,2.91 µM (active)
25,CCn1c(=O)c2cc(C(=O)NCCc3ccc(Cl)cc3)sc2c2ccccc21,inactive

row,SMILES,Potency
1,Cc1cc(C)n2ncc(C(=O)N3CCCC3)c2n1,inactive
2,O=c1oc2ccccc2cc1-c1cn(-c2ccccc2)c(=S)[nH]1,3.66 µM (active)
3,COc1ccc(CCNC(=O)c2ccc(-n3c(C)cc4c3CCCC4)cc2)cc1OC,inactive
4,CC1(C(=O)NS(=O)(=O)c2ccccc2)CCN1C(=O)C/C=C/c1ccccc1 (centres undefined),inactive
5,Cc1oc2ccc(O)c(CN3CCCCC3)c2c1C(=O)Nc1cccc(C(F)(F)F)c1,inactive
6,CCCCc1c(-c2ccc(Br)cc2)ncn1CCc1ccccc1OC,16.4 µM (active)
7,CCOC(=O)c1cc2ccccc2n1CC(=O)c1ccccc1,inactive
8,COc1ccccc1C1=CC(=O)CCC1,inactive
9,CC(=O)c1c(C)[nH]c(C(=O)COc2ccc3c(C)cc(=O)oc3c2)c1C,14.6 µM (active)
10,COc1ccc(S(=O)(=O)n2nc(C)c(S(=O)(=O)N3CCCCCC3)c2C)cc1,inactive
11,COc1ccc(N2CCN(S(=O)(=O)c3ccc4c(c3)CC(=O)N4)CC2)cc1,inactive
12,CC(=O)c1ccc(NC(=O)COc2ccccc2-c2nc(-c3ccccc3)no2)cc1,inactive
13,COc1ccc(Cl)cc1NC(=O)CSc1nc(-c2cccs2)cc(C(F)(F)F)n1,inactive
14,CCCOc1ccc(C(=O)C(CCC(CNCC)C(=O)c2ccc(OCCC)cc2)CNCC)cc1 (centres undefined),5.17 µM (active)
15,Cc1cc2n(n1)C(c1cc(C(C)(C)C)c(O)cc1O)Nc1ccccc1-2 (centres undefined),inactive
16,CC(=O)Nc1ccc(NC(=O)CCCc2nc(-c3ccc(C(C)(C)C)cc3)no2)cc1,inactive
17,CCOc1ccc(CNCc2c(C(=O)O)c(C)n(Cc3cccc(OC)c3)c2C)cc1OC,inactive
18,Cc1ccc(-c2nc(=N)sn2Cc2ccccc2)cc1,inactive
19,COc1ccc2c(C)c(CCC(=O)NCc3ccc(OC)c(OC)c3)c(=O)oc2c1,inactive
20,CC1CN(S(=O)(=O)c2ccc(C(=O)Nc3sccc3C(N)=O)cc2)CC(C)O1 (centres undefined),inactive
21,Cc1cccc(NC(=O)c2ccc([N+](=O)[O-])o2)c1,9.2 µM (active)
22,CCn1c(=O)c(=O)n(CC)c2cc(S(=O)(=O)N3CCc4ccccc43)ccc21,20.6 µM (active)
23,Cc1ccc(S(=O)(=O)c2c(Nc3cccc(Cl)c3)sc(C(=O)c3ccc4c(c3)OCO4)c2N)cc1,14.6 µM (active)
24,CCOC(=O)c1c(C)[nH]c(C)c1S(=O)(=O)N1CCCC(C(=O)NCc2ccccc2Cl)C1 (centres undefined),inactive
